Source: PubChem BioAssay (several laboratories)
ROMK primary: modulators of human ROMK potassium channel; P48048; Tet-inducible ROMK, thallium flux fluorescence; actives lie on both sides; B-score at 10 µM; actives 2% (n = 130,000); AID 1918;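 active = signal ratio slope over the read window, or its plate-corrected B-score, at least 3 SD from the plate mean, either direction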;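 also: B-score of the F/F0 ratio slope over 7 to 12 s after thallium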
Lmaj promast: reduces viability of Leishmania major promastigotes; resazurin fluorescence viability; inhibition, % at 10 µM; actives 9% (n = 200,000); AID 1063; in the data active = inhibition above about 50%;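 also: promastigotes grown with compound for 44 hours at 28 °C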
KCC2 mod: modulates chloride dependent transport by human KCC2; KCC2 cells, thallium flux FluoZin-2 fluorescence; B-score of Tl+ flux slope (higher = more flux/activation; lower = inhibition) at 10 µM; actives 2.2% (n = 190,000); AID 1456;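 active = thallium flux slope and its plate-corrected score both differing from the plate sample mean at a set confidence after two filtering rounds, in either direction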;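 also: slope of fluorescence scaled to starting intensity during 10 to 20 s after thallium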
Target sequence (Q9H2X9 whole entry, looked up): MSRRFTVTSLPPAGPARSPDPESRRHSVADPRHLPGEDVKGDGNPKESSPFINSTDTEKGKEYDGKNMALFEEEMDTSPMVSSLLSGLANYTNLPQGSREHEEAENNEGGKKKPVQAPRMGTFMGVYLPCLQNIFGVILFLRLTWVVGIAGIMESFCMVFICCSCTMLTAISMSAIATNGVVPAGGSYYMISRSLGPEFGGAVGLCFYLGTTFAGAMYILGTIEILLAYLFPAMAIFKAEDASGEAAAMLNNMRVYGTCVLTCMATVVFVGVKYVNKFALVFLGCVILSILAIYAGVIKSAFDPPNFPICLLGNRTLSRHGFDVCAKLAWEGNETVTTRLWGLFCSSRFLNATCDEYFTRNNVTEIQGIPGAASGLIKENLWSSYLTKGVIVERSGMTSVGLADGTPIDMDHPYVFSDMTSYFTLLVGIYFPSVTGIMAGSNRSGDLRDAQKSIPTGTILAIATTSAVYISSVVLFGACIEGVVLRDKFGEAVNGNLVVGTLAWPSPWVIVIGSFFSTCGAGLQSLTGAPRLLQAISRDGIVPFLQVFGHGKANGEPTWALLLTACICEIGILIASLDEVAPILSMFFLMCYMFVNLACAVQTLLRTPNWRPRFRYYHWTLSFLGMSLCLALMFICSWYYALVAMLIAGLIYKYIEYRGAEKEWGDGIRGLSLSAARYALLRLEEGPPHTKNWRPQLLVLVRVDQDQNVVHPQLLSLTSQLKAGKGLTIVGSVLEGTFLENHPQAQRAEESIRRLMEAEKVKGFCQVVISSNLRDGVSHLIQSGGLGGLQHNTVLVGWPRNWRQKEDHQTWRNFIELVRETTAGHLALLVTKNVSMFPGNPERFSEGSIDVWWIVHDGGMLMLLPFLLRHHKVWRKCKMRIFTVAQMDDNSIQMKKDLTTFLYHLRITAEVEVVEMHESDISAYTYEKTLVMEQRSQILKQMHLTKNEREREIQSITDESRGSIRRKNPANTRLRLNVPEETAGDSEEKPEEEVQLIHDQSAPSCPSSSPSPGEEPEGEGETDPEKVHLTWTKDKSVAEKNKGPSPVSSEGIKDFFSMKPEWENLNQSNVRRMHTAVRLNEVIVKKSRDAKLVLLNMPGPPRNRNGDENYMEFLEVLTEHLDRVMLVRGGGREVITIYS
WT yeast gro inh: growth inhibition of WT yeast, mitochondrial fusion screen. mitochondrial fusion phenotypic screen, WT strain. inhibition, % at 10 µM. actives 2.1% (n = 190,000). AID 1362; in the data active = inhibition above about 58%; tested in S. cerevisiae
Calpain2 inh: inhibitors of pig calpain II | inhibition, % at 16 µM | AID 1236 | actives 0.37% (n = 220,000) | purified calpain II, fluorogenic peptide substrate, 30 min;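 active = inhibition above about 50%, limit read from the data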
Numbers without * were called inactive; i = inactive; . = no result given. Shown are actives, neighbours in structure and some others; about 12% of the full set was active somewhere.

SMILES	ROMK primary	Lmaj promast	KCC2 mod	WT yeast gro inh	Calpain2 inh
O=C(OCC(=O)N1CCN(S(=O)(=O)c2ccc(Cl)cc2)CC1)c1ccc([N+](=O)[O-])o1	-0.0053	57*	-0.028	21	-33
CSc1cccc(CN2CCCC(CO)(Cc3cccc(Cl)c3)C2)c1 (stereo not drawn)	-0.15	1	-0.6	30	1
CC(C)(C)C(=O)NC(Nc1cccc2cccnc12)C(Cl)(Cl)Cl (stereo not drawn)	0.84	55*	.	-12	-2
COCCCNCCOCCOc1ccccc1-c1ccccc1	-1	49	0.14	-7	-4
CCOC(=O)c1ccc(Oc2cc(C)nc(Cl)n2)cc1	.	.	1.3	.	-5
Cc1ccc(Cl)cc1N1CCN(C(=O)Cc2cn(C)c3ccccc23)CC1	-0.14	3	-0.41	57	55*
CN(C)CCCNC(=O)c1ccccn1	0.65	-5	-0.15	-2	-10
Cc1cc(C)c(S(=O)(=O)Nc2cc(SCC(=O)O)c(O)c3ccccc23)cc1C	-0.66	99*	-0.77	36	-25
Cc1ccc2cc(C#N)c(SCC(=O)N3CCCc4ccccc43)nc2c1C	.	3	0.051	1	-90
CCOc1cc(S(=O)(=O)N(Cc2ccccc2)Cc2ccccc2)c(OCC)cc1-n1cnnn1	.	92*	.	11	10
Oc1ccc(/C=N/n2c3ccccc3c3ccccc32)cc1	0.25	2	0.27	-2	23
Cc1c(NC(=O)c2cccs2)cccc1C(=O)O	.	81*	0.77	7	17
Cc1ccc(-c2nnc(OCC3CCCO3)c3ccccc23)cc1 (stereo not drawn)	-1.1	7	1.1	11	39
COC(=O)c1ccc(COC(=O)C(CCS(C)(=O)=O)N2C(=O)c3ccccc3C2=O)cc1 (stereo not drawn)	.	-4	-0.31	2	-11
CC(C)CC(c1nnnn1CC1CCCO1)N1CCN(c2nc3ccccc3s2)CC1 (stereo not drawn)	.	91*	-1.6	29	8
C=CCn1cnc2c(c1=O)c1nc3ccccc3nc1n2/N=C/c1cc(OC)c(OC)c(OC)c1	0.66	100*	-1	-2	-98
Cc1nc2ccccc2c2oc(C(=O)Nc3ccc4c(c3)OCCO4)cc12	.	-4	.	0	-46
Cc1c(Cl)c([N+](=O)[O-])nn1CC(=O)Nc1ccc2c(c1)OCO2	-0.17	81*	0.0081	4	30
COc1ccc2nc(NC(=O)CSc3nc(C)cc(C)n3)sc2c1	-0.81	51*	-0.67	10	-1
CCOc1ccccc1NC(=S)NCCc1ccc(F)cc1	0.015	9	-1.7	62*	-15
Cc1ccc(C(C(=O)NCc2ccc(F)cc2)N(CCCO)C(=O)C2COc3ccccc3O2)o1 (stereo not drawn)	-0.23	5	-1	5	-25
N/C(Cc1nc(-c2ccc(Cl)cc2)cs1)=N/O	.	.	.	.	10
c1cc(CNc2ccc(N3CCOCC3)cc2)ccn1	-0.78	-1	.	12	-13
COC(=O)c1ccc(CSc2nc3c(c(=O)n2-c2ccc(C)cc2)SCC3)o1	.	97*	-2.5	15	8
COC(=O)c1ccccc1S(=O)(=O)N1Cc2cc([N+](=O)[O-])ccc2Oc2ccccc21	1.3	86*	-0.091	29	-14
SMILES	ROMK primary	Lmaj promast	KCC2 mod	WT yeast gro inh	Calpain2 inh
O=C1CN(c2nc3ccccc3n3cnnc23)CC(=O)N1CCc1ccccc1	.	-8	-0.11	7	-10
O=C(c1cc2nc(-c3cccs3)cc(C(F)(F)F)n2n1)N1CCCc2ccccc21	0.19	21	-0.57	25	-7
CC(C)(C)OC(=O)NCCCCCNC(=O)c1[nH]cnc1C(=O)N[C@@H](CCCCNC(=O)OC(C)(C)C)C(=O)OC(C)(C)C	.	10	-1.2	16	54*
S=C(NCCCN1CCOCC1)Nc1ccc(Cl)c(Cl)c1	-0.19	95*	-0.9	2	-3
Cc1ccc(-c2nc(=S)c3c(n2CC2CCCO2)CC(C)(C)OC3)cc1 (stereo not drawn)	.	-2	.	-9	14
CCCOc1ccc(CSC2=NCCN2)cc1[N+](=O)[O-]	-2	57*	.	5	26
CCc1ccc(-n2cc(-c3ccc(F)cc3)[n+]3c2SCCC3)cc1	-0.4	101*	1.1	11	21
CCOC(=O)C1CCCN(c2c(NCCCN(C)c3ccccc3)c(=O)c2=O)C1 (stereo not drawn)	.	0	.	14	100*
CCC(C)Sc1nc2c(c(=O)n1C)SC(C)C2 (stereo not drawn)	.	-2	-1.1	61*	0
O=C(CCNc1cc(Cl)cc(Cl)c1)c1ccco1	.	10	-1.2	-9	9
COc1ccc(S(=O)(=O)NC(CCSC)C(=O)NC2CCCCC2)cc1 (stereo not drawn)	-0.017	-2	0.1	17	35
O=C(N/C(=C\c1ccco1)C(=O)N1CCOCC1)c1ccco1	.	-1	0.064	1	-6
COc1ccc(-c2nc(NC(=O)C3=NN(c4cccc(C)c4)C(=O)CC3)sc2C)cc1	0.012	13	0.056	1	-70
O=C1C=C(NCCN2CCOCC2)C(=O)c2cnccc21	-0.28	99*	-0.29	4	8
CC1CCN(CCCCOc2ccc([N+](=O)[O-])cc2)CC1	.	91*	.	14	-3
CCOC(=O)C(Sc1cc(-c2ccccc2)nc2ncnn12)C(C)=O (stereo not drawn)	0.17	.	-0.16	.	-4
CCc1ccc(NC(=O)c2noc(C(C)C)c2[N+](=O)[O-])cc1	-0.41	0	-2.1	-10	46
O=[N+]([O-])c1cc(S(=O)(=O)N2CCCC2)ccc1N/N=C/c1cccnc1	.	60*	-0.78	-11	-42
O=C1CN(/N=C/c2ccc([N+](=O)[O-])o2)C(=O)N1	.	95*	-3.9	3	17
O=C(COc1ccccc1)N/N=C/c1ccc2c(c1)OCO2	0.38	1	0.085	15	0
O=C(Nc1ccc(F)cc1)c1sc2cc(C(F)(F)F)cnc2c1-c1cccs1	-0.69	56*	0.24	11	-160
O=C(Nc1ccc2c(c1)OCO2)C1(S(=O)(=O)c2ccc(Cl)cc2)CC1	-0.29	22	.	-14	-2
Cc1cc(C)c(S(=O)(=O)NC(C)C)c(C)c1-n1cnnn1	-0.06	-5	-0.2	-15	-14
Cc1cc(C)c(CN2CCN(Cc3ccc(C)o3)C(CCO)C2)c(-n2cccn2)c1 (stereo not drawn)	0.053	5	-0.69	12	23
CCc1ccc2nc3nc(C)cc(C)c3c(N)c2c1	.	101*	-0.1	1	i
CCCCCCc1cc2cc(C(=O)OCC)c(=O)oc2cc1O	0.11	.	-0.27	.	-332
Cc1cc(C)c2cc(C#N)c(N3CCCN(S(=O)(=O)c4ccccc4)CC3)nc2c1	.	-2	-0.49	.	.
O=C(Cc1ccc(Br)cc1)NNC(=O)Nc1ccc(Cl)cc1	0.088	72*	0.2	10	-23
C/C(CC(=O)Nc1ccc([N+](=O)[O-])cc1)=N/NC(=O)C1C2CCCCC21 (stereo not drawn)	.	.	-1	.	8
